From PubChem BioAssay AID1159580 (chemical genetic matrix, 2015)
Values joined by “and” are separate entries in the source; they are usually repeats but may differ in a detail not shown here. Equal entries are not always repeated. The whole screen tested about 5,500 compounds, of which about 2,000 (36%) were called active. Inconclusive results (about 18%) are left out. Rule as the data show it: active = normalized growth mostly below about 0.91 (no sharp cut-off); inconclusive = no clear call, values can overlap the other calls; inactive = mostly above about 0.92. Some of the results follow.

Experiment: chemical genetic growth profiling, strain panel (AID 1159580);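 also: tested at 20 µM; growth read once vehicle control cultures reached saturation at 30 °C; 1 = growth at the plate median or of vehicle wells; lower values mean less growth of the strain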
Settings: S. cerevisiae deletion strains, growth OD

Measured: normalized growth

NC1C[C@H]1c1ccccc1 (stereo partly specified)
inactive: locus YAL013W, strain DEP1, stronger effect = lower value 1.01 | locus YAL021C, strain ccr4, stronger effect = lower value 1 | locus YAL026C, strain drs2, stronger effect = lower value 0.985 | locus YAL030W, strain snc1, stronger effect = lower value 0.985 | locus YBL061C, strain skt5, stronger effect = lower value 0.991 | locus YBR009C, strain hhf1, stronger effect = lower value 1 | locus YBR021W, strain FUR4, stronger effect = lower value 0.983 | locus YBR023C, strain chs3, stronger effect = lower value 0.983 | locus YBR171W, strain sec66, stronger effect = lower value 0.978 | locus YBR229C, strain ROT2, stronger effect = lower value 1 | locus YBR231C, strain swc5, stronger effect = lower value 0.98 | locus YBR279W, strain paf1, stronger effect = lower value 0.985 | locus YCL011C, strain gbp2, stronger effect = lower value 0.977 | locus YCL016C, strain dcc1, stronger effect = lower value 0.981 | locus YCL029C, strain bik1, stronger effect = lower value 0.978 | locus YCL069W, strain vba3, stronger effect = lower value 0.992 | locus YCR088W, strain abp1, stronger effect = lower value 0.992 | locus YDL005C, strain med2, stronger effect = lower value 0.953 | locus YDL035C, strain GPR1, stronger effect = lower value 1.01 | locus YDL040C, strain nat1, stronger effect = lower value 0.976 | locus YDL074C, strain BRE1, stronger effect = lower value 0.999 | locus YDL101C, strain DUN1, stronger effect = lower value 1 | locus YDL134C, strain PPH21, stronger effect = lower value 1.01 | locus YDL185W, strain tfp1, stronger effect = lower value 0.985 | locus YDL192W, strain arf1, stronger effect = lower value 0.995 | locus YDR001C, strain nth1, stronger effect = lower value 0.985 | locus YDR069C, strain doa4, stronger effect = lower value 0.98 | locus YDR101C, strain arx1, stronger effect = lower value 0.977 | locus YDR137W, strain rgp1, stronger effect = lower value 0.986 | locus YDR150W, strain NUM1, stronger effect = lower value 1 | locus YDR159W, strain sac3, stronger effect = lower value 0.984 | locus YDR162C, strain NBP2, stronger effect = lower value 1.01 | locus YDR195W, strain ref2 0.974 | locus YDR297W, strain sur2, stronger effect = lower value 1 | locus YDR318W, strain mcm21, stronger effect = lower value 0.972 | locus YDR334W, strain swr1, stronger effect = lower value 0.993 | locus YDR335W, strain msn5, stronger effect = lower value 0.997 | locus YDR388W, stronger effect = lower value 0.979 | locus YDR392W, strain spt3, stronger effect = lower value 0.991 | locus YDR502C, strain sam2, stronger effect = lower value 0.979 | locus YEL003W, strain gim4, stronger effect = lower value 0.993 | locus YEL037C, strain rad23, stronger effect = lower value 0.989 | locus YEL061C, strain CIN8 (second series), stronger effect = lower value 0.977 | locus YEL061C, strain CIN8, stronger effect = lower value 1.01 | locus YER015W, strain faa2, stronger effect = lower value 0.99 | locus YER016W, strain bim1, stronger effect = lower value 1.01 | locus YER110C, stronger effect = lower value 0.989 | locus YER111C, strain swi4, stronger effect = lower value 0.959 | locus YER155C, strain BEM2 (second series), stronger effect = lower value 0.976 | locus YER155C, strain BEM2, stronger effect = lower value 0.995 | locus YER167W, strain BCK2, stronger effect = lower value 1.01 | locus YFR010W, strain ubp6, stronger effect = lower value 1.04 | locus YGL078C, strain dbp3, stronger effect = lower value 0.973 | locus YGL086W, strain mad1, stronger effect = lower value 0.988 | locus YGL167C, strain pmr1, stronger effect = lower value 0.985 | locus YGL173C, strain kem1, stronger effect = lower value 0.991 | locus YGL227W, strain vid30, stronger effect = lower value 0.979 | locus YGL240W, strain doc1, stronger effect = lower value 0.991 | locus YGL248W, strain PDE1, stronger effect = lower value 1 | locus YGL253W, strain hxk2, stronger effect = lower value 0.985 | locus YGR078C, strain PAC10, stronger effect = lower value 0.989 | locus YGR135W, strain pre9, stronger effect = lower value 0.974 | locus YGR229C, strain SMI1, stronger effect = lower value 0.997 | locus YGR252W, strain gcn5, stronger effect = lower value 0.919 | locus YHR013C, strain ard1, stronger effect = lower value 0.962 | locus YHR027C, strain rpn1, stronger effect = lower value 0.995 | locus YHR030C, strain SLT2, stronger effect = lower value 1 and 0.953 | locus YHR079C, strain IRE1 (second series), stronger effect = lower value 0.975 | locus YHR079C, strain IRE1, stronger effect = lower value 0.983 | locus YHR094C, strain hxt1, stronger effect = lower value 0.989 | locus YHR129C, strain ARP1, stronger effect = lower value 1.01 | locus YHR142W, strain chs7, stronger effect = lower value 0.967 | locus YHR200W, strain rpn10, stronger effect = lower value 0.976 | locus YIL066C, strain RNR3, stronger effect = lower value 1.01 | locus YIL073C, strain SPO22, stronger effect = lower value 1.01 | locus YIL125W, strain kgd1, stronger effect = lower value 0.986 | locus YIR030C, strain dcg1, stronger effect = lower value 0.988 | locus YJL092W, strain hpr5, stronger effect = lower value 0.992 | locus YJL095W, strain BCK1 (second series), stronger effect = lower value 1 | locus YJL095W, strain BCK1, stronger effect = lower value 1.01 and 0.965 | locus YJL115W, strain asf1, stronger effect = lower value 0.976 | locus YJL129C, strain trk1, stronger effect = lower value 0.963 | locus YJL134W, strain LCB3, stronger effect = lower value 1 | locus YJL154C, strain vps35, stronger effect = lower value 0.973 | locus YJL164C, strain tpk1, stronger effect = lower value 0.999 | locus YJL166W, strain qcr8, stronger effect = lower value 1.01 | locus YJL168C, strain set2, stronger effect = lower value 0.983 | locus YJL187C, strain SWE1 (second series), stronger effect = lower value 1.01 | locus YJL187C, strain SWE1, stronger effect = lower value 0.992 | locus YJR043C, strain POL32, stronger effect = lower value 0.995 | locus YJR066W, strain TOR1, stronger effect = lower value 0.931
